Common to all, as to experiment: DAPPL (digital affinity profiling via proximity ligation, sequencing); 10 mM Tris-HCl pH 7.5, 50 mM NaCl, 1 mM DTT, 4% glycerol, room temperature, 30 min; GST-TFs on glutathione beads, 16-mer random dsDNA library, 0.1% formaldehyde crosslink after washing; high values mean tight binding
For one experiment, the target named is T1, FLI1 (Homo sapiens, UniProt Q01543 1-452).
T1 sequence: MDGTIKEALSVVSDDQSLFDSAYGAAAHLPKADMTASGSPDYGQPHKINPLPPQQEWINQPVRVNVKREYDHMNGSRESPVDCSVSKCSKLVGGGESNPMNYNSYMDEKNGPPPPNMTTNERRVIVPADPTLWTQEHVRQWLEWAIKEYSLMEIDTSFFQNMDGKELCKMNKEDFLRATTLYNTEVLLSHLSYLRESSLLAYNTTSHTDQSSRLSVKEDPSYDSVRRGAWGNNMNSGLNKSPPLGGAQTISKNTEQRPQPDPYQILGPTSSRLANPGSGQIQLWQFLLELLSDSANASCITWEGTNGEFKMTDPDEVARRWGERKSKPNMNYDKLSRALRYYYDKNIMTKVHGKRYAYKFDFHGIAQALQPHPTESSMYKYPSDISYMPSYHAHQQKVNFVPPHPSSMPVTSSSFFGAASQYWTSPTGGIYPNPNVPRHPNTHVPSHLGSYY
Particulars: protein: recombinant; tags: N-terminal GST; dsDNA, one strand shown. In a few lines:
(§1)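 Binding signal is given per hexamer as its read frequency for a factor divided by its frequency in the tag-only sample. GST-fused human transcription factors were expressed in yeast, captured on glutathione beads, barcoded with DNA and pooled with that sample, then incubated with 200 nmole of a 16-mer random double-stranded DNA library in Tris/NaCl/DTT/glycerol buffer for 30 min at room temperature. The pools were then washed, crosslinked, proximity-ligated, amplified by PCR and sequenced on an Illumina NextSeq500.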

Another experiment addresses T2, ELK1 (Homo sapiens, UniProt P19419 1-428).
T2 sequence: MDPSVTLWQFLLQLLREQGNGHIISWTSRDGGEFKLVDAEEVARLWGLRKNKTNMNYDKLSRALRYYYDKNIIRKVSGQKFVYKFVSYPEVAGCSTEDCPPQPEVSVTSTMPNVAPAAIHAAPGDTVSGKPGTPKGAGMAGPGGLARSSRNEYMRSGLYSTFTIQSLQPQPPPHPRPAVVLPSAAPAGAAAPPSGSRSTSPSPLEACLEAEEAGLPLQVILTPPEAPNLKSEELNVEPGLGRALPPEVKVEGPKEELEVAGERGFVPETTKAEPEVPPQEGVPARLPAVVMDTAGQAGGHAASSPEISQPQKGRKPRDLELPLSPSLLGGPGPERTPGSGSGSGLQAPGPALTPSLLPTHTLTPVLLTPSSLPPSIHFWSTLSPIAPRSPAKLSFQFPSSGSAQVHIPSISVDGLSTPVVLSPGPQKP
Particulars: protein: recombinant; tags: N-terminal GST; dsDNA, one strand shown. In outline:
as §1

The target in the next experiment is T3, GABPA (Homo sapiens, UniProt Q06546 1-454).
T3 sequence: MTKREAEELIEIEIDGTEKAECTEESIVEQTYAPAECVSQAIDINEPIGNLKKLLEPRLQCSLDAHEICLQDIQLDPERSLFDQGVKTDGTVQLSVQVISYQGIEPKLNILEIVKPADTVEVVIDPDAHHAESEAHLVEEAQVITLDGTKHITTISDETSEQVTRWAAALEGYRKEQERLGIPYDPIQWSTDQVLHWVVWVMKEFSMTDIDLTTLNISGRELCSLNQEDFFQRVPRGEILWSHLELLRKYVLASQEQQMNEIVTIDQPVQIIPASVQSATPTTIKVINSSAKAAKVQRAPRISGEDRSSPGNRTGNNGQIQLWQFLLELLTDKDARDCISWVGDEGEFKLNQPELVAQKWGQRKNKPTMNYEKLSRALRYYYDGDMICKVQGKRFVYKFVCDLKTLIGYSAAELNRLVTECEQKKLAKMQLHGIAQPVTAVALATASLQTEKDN
The note with it: protein: recombinant; tags: N-terminal GST; dsDNA, one strand shown. In outline: as §1

The target of another experiment is T4, ERG (Homo sapiens, UniProt P11308 1-479).
T4 sequence: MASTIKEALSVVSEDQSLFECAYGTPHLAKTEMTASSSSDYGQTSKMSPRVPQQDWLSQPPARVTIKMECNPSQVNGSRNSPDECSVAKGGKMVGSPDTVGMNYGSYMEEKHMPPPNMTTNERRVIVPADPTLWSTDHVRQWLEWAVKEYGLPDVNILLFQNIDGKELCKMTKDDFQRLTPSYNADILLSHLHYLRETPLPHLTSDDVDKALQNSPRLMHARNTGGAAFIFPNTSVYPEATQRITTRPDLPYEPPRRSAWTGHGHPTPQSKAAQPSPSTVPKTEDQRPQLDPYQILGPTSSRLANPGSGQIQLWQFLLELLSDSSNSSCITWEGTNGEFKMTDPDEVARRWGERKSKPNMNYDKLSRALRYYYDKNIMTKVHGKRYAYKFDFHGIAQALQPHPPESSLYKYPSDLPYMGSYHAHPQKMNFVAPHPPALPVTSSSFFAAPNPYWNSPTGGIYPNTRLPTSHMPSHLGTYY
Particulars: protein: recombinant; tags: N-terminal GST; dsDNA, one strand shown. In outline: as §1

For the next experiment, the target named is ELF1 (Homo sapiens, UniProt P32519 1-619). Particulars: protein: recombinant; tags: N-terminal GST; dsDNA, one strand shown. In outline:
as §1

The next experiment concerns the target T5, EHF (Homo sapiens, UniProt Q9NZC4 1-300).
T5 sequence: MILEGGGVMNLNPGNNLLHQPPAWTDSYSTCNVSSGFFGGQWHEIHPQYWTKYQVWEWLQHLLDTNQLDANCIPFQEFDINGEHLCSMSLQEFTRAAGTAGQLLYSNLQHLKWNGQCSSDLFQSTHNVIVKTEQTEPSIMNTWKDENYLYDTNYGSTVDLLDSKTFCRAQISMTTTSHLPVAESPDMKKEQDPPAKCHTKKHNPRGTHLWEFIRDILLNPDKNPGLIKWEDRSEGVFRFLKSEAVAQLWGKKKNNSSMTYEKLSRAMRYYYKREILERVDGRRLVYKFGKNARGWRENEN
Particulars: protein: recombinant; tags: N-terminal GST; dsDNA, one strand shown. In a few lines: as §1

For a further experiment, the target named is SPI1 (Homo sapiens, UniProt P17947 1-270). The note with it: protein: recombinant; tags: N-terminal GST; dsDNA, one strand shown. In a few lines: as §1
The target of the next experiment is SPIB (Homo sapiens, UniProt Q01892 1-262). The note with it: protein: recombinant; tags: N-terminal GST; dsDNA, one strand shown. In outline: as §1
A further experiment addresses T6, ELK3 (Homo sapiens, UniProt P41970 1-407).
T6 sequence: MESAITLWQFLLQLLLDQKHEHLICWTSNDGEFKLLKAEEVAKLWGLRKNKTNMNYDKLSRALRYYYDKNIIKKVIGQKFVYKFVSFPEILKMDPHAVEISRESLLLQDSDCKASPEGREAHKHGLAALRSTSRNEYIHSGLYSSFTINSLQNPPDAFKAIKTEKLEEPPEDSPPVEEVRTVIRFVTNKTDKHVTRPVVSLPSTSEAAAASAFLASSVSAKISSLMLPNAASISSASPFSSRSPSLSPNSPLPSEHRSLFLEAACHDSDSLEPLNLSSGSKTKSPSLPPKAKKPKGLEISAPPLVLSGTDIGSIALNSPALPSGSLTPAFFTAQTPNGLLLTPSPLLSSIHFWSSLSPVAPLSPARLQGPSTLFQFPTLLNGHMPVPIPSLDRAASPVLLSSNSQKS
Particulars: protein: recombinant; tags: N-terminal GST; dsDNA, one strand shown. In outline:
as §1

Another experiment has as its target T7, FEV (Homo sapiens, UniProt Q99581 1-238).
T7 sequence: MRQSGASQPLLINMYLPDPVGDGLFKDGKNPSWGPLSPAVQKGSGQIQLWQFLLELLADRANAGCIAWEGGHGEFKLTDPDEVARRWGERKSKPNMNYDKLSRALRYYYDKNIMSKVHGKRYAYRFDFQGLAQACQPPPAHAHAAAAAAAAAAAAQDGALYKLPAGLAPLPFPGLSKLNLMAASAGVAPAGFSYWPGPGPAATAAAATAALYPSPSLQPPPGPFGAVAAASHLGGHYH
The note with it: protein: recombinant; tags: N-terminal GST; dsDNA, one strand shown. In outline: as §1

For another experiment, the target named is ETV5 (Homo sapiens, UniProt P41161 1-510). The note with it: protein: recombinant; tags: N-terminal GST; dsDNA, one strand shown. In outline:
as §1

The target of another experiment is HSF1 (Homo sapiens, UniProt Q00613 1-529). Particulars: protein: recombinant; tags: N-terminal GST; chain copies: 3; dsDNA, one strand shown. In a few lines: as §1
A further experiment has as its target T8, SPIC (Homo sapiens, UniProt Q8N5J4 1-248).
T8 sequence: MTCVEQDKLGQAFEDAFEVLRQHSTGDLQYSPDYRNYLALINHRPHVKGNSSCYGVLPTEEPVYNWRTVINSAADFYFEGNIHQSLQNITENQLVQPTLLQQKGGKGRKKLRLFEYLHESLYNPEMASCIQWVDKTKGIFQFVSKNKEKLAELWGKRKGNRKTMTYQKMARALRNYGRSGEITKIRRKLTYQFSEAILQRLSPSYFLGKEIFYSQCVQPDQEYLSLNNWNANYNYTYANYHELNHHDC
The note with it: protein: recombinant; tags: N-terminal GST; dsDNA, one strand shown. In a few lines: as §1

The target of a further experiment is ELF4 (Homo sapiens, UniProt Q99607 1-663). Particulars: protein: recombinant; tags: N-terminal GST; dsDNA, one strand shown. In a few lines:
as §1

In another experiment the target is T9, ELK4 (Homo sapiens, UniProt P28324-2 1-405).
T9 sequence: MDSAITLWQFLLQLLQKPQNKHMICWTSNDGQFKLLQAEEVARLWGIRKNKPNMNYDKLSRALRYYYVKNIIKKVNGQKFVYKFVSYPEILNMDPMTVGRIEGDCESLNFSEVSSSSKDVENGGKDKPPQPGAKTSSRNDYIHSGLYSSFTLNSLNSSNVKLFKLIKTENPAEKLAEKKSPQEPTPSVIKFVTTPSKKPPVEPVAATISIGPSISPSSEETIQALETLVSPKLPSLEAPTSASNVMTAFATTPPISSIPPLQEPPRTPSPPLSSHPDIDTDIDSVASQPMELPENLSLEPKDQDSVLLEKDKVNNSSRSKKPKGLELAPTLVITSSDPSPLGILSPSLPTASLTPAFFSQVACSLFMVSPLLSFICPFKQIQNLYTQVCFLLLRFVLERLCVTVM
The note with it: protein: recombinant; tags: N-terminal GST; dsDNA, one strand shown. In a few lines: as §1

In a further experiment the target is T10, ETV2 (Homo sapiens, UniProt O00321 1-342).
T10 sequence: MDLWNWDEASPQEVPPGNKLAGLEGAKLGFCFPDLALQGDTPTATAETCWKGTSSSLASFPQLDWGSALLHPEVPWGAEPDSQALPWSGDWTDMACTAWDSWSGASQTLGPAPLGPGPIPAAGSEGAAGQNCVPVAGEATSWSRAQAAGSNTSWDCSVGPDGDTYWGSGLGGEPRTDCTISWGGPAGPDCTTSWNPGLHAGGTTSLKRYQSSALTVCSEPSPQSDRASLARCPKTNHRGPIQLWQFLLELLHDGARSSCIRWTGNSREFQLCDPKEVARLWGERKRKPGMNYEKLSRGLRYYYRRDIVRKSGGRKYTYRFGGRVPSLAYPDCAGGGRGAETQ
Particulars: protein: recombinant; tags: N-terminal GST; dsDNA, one strand shown. In outline: as §1

A further experiment has as its target T11, ELF3 (Homo sapiens, UniProt P78545 1-371).
T11 sequence: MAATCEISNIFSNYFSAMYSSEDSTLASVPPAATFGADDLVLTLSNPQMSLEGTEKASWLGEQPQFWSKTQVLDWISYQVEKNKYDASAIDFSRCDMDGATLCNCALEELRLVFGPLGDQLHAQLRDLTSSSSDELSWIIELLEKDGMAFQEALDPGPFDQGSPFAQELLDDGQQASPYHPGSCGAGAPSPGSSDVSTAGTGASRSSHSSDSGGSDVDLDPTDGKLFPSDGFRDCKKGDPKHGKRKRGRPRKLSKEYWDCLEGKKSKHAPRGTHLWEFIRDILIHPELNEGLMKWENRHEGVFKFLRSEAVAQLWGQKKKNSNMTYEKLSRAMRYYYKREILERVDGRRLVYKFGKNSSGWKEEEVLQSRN
Particulars: protein: recombinant; tags: N-terminal GST; dsDNA, one strand shown. In a few lines: as §1

A further experiment concerns the target CRX (Homo sapiens, UniProt O43186 1-299). Particulars: protein: recombinant; tags: N-terminal GST; dsDNA, one strand shown. In a few lines:
as §1

The target of the next experiment is ETV1 (Homo sapiens, UniProt P50549 1-477). The note with it: protein: recombinant; tags: N-terminal GST; dsDNA, one strand shown. In outline:
as §1

Chain of ELF4 (Q99607 whole entry): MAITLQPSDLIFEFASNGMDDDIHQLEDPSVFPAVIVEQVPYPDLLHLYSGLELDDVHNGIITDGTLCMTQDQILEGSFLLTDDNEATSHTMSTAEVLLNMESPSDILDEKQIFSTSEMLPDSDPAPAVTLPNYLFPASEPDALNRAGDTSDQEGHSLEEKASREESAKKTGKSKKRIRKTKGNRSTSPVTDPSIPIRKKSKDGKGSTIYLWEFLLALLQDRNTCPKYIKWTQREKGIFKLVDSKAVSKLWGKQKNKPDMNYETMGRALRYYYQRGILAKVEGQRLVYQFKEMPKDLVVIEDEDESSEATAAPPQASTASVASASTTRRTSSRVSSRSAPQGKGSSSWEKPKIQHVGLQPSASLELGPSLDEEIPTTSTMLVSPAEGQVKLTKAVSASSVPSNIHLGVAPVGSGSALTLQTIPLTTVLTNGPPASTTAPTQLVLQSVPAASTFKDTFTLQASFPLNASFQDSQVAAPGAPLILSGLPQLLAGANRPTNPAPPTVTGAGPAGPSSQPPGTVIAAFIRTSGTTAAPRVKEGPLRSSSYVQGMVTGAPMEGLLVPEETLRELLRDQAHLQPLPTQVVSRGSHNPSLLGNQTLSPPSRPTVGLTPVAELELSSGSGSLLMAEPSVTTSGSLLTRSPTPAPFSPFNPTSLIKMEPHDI
Chain of SPIB (Q01892 whole entry): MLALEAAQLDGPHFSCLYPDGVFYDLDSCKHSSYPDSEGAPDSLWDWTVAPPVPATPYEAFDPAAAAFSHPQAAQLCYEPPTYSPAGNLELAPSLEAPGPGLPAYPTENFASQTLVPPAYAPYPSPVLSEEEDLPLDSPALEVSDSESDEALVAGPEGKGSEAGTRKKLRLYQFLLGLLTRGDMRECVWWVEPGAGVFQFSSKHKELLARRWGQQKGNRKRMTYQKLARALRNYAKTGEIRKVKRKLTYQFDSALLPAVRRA
Chain of ELF1 (P32519 whole entry): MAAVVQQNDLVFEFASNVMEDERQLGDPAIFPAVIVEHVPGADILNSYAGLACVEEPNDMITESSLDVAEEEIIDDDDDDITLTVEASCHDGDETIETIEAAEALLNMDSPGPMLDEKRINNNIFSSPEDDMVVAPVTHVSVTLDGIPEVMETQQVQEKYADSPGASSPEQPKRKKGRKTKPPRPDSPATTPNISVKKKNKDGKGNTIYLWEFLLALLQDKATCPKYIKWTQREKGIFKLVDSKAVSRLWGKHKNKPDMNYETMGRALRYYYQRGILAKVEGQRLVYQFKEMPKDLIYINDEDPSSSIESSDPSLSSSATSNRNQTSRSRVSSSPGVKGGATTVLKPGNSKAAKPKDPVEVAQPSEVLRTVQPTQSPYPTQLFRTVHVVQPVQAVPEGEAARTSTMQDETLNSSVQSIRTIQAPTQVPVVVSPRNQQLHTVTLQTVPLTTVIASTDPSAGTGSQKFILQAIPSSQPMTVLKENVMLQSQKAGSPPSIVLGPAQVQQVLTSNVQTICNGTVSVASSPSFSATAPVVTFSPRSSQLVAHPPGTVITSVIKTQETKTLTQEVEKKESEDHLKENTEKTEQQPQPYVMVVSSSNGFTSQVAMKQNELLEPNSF
Chain of CRX (O43186 whole entry): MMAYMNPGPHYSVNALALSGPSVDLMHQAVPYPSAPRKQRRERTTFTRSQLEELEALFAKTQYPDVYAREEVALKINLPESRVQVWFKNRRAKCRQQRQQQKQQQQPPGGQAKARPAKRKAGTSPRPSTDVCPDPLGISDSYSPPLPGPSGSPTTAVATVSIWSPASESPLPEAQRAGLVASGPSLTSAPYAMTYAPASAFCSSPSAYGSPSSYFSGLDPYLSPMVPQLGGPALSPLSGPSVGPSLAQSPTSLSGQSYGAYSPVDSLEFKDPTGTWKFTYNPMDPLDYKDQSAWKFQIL
Chain of ETV1 (P50549 whole entry): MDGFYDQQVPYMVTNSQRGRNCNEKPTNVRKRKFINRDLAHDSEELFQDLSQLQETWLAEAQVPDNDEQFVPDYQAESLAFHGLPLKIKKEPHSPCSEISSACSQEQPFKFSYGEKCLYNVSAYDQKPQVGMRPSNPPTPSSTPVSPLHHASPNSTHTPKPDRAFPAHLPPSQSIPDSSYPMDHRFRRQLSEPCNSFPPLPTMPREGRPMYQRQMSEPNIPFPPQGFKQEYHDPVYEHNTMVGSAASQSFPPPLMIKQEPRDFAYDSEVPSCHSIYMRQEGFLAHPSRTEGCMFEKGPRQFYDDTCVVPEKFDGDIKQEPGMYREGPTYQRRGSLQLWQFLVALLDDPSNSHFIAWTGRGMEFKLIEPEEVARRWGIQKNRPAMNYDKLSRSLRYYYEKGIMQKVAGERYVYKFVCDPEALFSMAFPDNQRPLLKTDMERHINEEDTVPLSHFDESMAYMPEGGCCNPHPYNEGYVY
Chain of ETV5 (P41161 whole entry): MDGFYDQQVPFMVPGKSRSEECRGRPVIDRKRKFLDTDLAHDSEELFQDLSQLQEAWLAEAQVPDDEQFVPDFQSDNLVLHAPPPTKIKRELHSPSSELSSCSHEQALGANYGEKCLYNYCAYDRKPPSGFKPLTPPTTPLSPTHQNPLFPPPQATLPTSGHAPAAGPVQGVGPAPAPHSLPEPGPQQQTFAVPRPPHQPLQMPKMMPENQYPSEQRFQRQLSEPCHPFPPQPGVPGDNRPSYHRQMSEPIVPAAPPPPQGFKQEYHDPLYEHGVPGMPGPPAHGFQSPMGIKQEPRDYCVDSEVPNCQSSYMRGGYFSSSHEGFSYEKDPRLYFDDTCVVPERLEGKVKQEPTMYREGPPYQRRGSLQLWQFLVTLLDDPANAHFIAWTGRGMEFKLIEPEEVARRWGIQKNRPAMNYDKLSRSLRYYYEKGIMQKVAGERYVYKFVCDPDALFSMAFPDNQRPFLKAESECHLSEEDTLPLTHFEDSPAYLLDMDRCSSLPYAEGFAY
Chain of HSF1 (Q00613 whole entry): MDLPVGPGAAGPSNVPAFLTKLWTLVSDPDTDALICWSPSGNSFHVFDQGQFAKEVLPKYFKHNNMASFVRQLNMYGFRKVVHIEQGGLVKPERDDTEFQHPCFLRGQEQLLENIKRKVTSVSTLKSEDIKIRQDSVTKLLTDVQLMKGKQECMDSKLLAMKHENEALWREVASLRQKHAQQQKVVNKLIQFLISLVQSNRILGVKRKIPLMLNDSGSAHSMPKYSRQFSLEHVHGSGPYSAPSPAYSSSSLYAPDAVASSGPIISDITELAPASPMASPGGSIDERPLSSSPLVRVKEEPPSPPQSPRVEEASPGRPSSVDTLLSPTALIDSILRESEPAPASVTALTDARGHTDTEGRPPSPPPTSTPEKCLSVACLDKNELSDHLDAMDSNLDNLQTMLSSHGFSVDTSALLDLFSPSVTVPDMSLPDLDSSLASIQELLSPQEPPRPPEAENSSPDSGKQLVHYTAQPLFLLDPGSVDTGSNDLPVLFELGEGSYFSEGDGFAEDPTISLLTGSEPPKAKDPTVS

For TATAGC, the binding signal is 1.2 fold enrichment (6-mer frequency, TF over GST control) in the experiment with FLI1; 1.22 fold enrichment (6-mer frequency, TF over GST control) with ELK1; 1.26 fold enrichment (6-mer frequency, TF over GST control) with GABPA; 1.2 fold enrichment (6-mer frequency, TF over GST control) with ERG; 1.21 fold enrichment (6-mer frequency, TF over GST control) with ELF1; 1.17 fold enrichment (6-mer frequency, TF over GST control) in the experiment with EHF. The binding signal with SPI1 is 1.16 fold enrichment (6-mer frequency, TF over GST control); with SPIB, 1.18 fold enrichment (6-mer frequency, TF over GST control); with ELK3 it was 1.1 fold enrichment (6-mer frequency, TF over GST control); with FEV, 1.19 fold enrichment (6-mer frequency, TF over GST control); in the experiment with ETV5, 1.37 fold enrichment (6-mer frequency, TF over GST control); in the experiment with HSF1, 1.17 fold enrichment (6-mer frequency, TF over GST control). The binding signal with SPIC is 1.31 fold enrichment (6-mer frequency, TF over GST control); with ELF4, 1.15 fold enrichment (6-mer frequency, TF over GST control); with ELK4 it was 1.29 fold enrichment (6-mer frequency, TF over GST control); with ETV2, 1.13 fold enrichment (6-mer frequency, TF over GST control); with ELF3, 1.27 fold enrichment (6-mer frequency, TF over GST control); in the experiment with CRX it was 1.44 fold enrichment (6-mer frequency, TF over GST control). Also, in the experiment with ETV1, the binding signal was 1.13 fold enrichment (6-mer frequency, TF over GST control).
